Experimental data reported in PubChem BioAssay (NCATS).
Calls of active or inactive are those of the source. Calls come from the whole dose curve.

experiment: Cell Proliferation Assay Versus the ED40515 IL2 Dependent ATL cell lines (AID 1053195); conditions: ED40515 IL2-dependent ATL cells
Description: Adult T-cell leukemia (ATL) develops in individuals infected with human T-cell lymphotropic virus-1 (HTLV-1). Clinically, ATL is subclassified into four subtypes: smoldering, chronic, lymphomatous, and acute. Two autocrine loops (IL-2/IL-2Ralpha and IL-15/IL-15Ralpha) and one paracrine stimulation loop that involves IL-9 expression by ATL cells and IL-9Ralpha expression on monocytes are required to maintain viability and proliferation in the smoldering and chronic forms of the disease. These assays examined the differential response profiles for the MIPE library of approved and investigational drugs versus an IL2 dependent and independent matched ATL cell line, with the current submission examining the differential response profiles for drugs on an IL2 dependent matched ATL cell line.
Plate log growing ED40515 +IL2 cells: 1000cells/ well in 5uL phenol red free RPMI +5% FBS +1x p/s, Glutamine using 1536 well white griener tissue culture plates and multidrop cassette acoustic dispensing Columns 1 and 3 DMSO Columns 2 and 4, 9.2 uM Bortezomib Incubate 48 hours for celltiter glo 37C with 5%CO2 and 95% humidity with low evaporation lids Dispense 3 uL per well of cell titer glo with multidrop Incubate for 15 minutes at RT Read on VL/2 using Luminesence Wheel (Filter A)

Structure (SMILES) | Potency
Cc1c(C)c2c(c(C)c1O)CCC(C)(COc1ccc(CC3SC(=O)NC3=O)cc1)O2 (stereo not given) | 16.6 µM (active)
Nc1nccc(-c2ccc3noc(-c4ccc(Cl)cc4)c3c2)n1 | 23.5 µM (active)
COc1cc2nccc(Oc3ccc(NC(=O)NC4CC4)c(Cl)c3)c2cc1C(N)=O | 20.9 µM (active)
O=C(O)CCc1ccc(NCc2cccc(Oc3ccccc3)c2)cc1 | 0.0833 µM (active)
CNC(=O)c1ccc(N2C(=S)N(c3ccc(C#N)c(C(F)(F)F)c3)C(=O)C2(C)C)cc1F | 16.6 µM (active)
C[C@H](NC(=O)Cc1cc(F)cc(F)c1)C(=O)N[C@@H]1C(=O)N(C)c2ccccc2-c2ccccc21 | 20.9 µM (active)
CNC(=O)c1ccc(C)c(-n2c(C)cc(OCc3ccc(F)cc3F)c(Br)c2=O)c1 | 5.9 µM (active)
Cc1cc(SCc2sc(-c3ccc(C(F)(F)F)cc3)nc2C)ccc1OCC(=O)O | 26.4 µM (active)
O=c1ncn2nc(Sc3ccc(F)cc3F)ccc2c1-c1c(Cl)cccc1Cl | 16.6 µM (active)
CCC(=O)N[C@H]1CC[C@H](C(=O)N(C)c2ccc(-c3nc4ccccc4o3)cc2)C1 | 3.32 µM (active)
Cc1cc(Nc2nc(N[C@@H](C)c3ncc(F)cn3)ncc2Cl)n[nH]1 | 0.662 µM (active)
C[C@@H]1C[C@H]2[C@@H]3CCC4=CC(=O)C=C[C@]4(C)C3(F)[C@@H](O)C[C@]2(C)[C@@]1(O)C(=O)CO (stereo not given in full) | 2.64 µM (active)
OCCn1cc(-c2cnc3nnn(Cc4ccc5ncccc5c4)c3n2)cn1 | 18.7 µM (active)
NC(=O)c1ccc(-c2nc(-c3ccc4c(c3)OCO4)c(-c3ccccn3)[nH]2)cc1 | 37.2 µM (active)
CCOC(=O)C1=C[C@@]2(CC)CCCN3CCc4c(n1c1ccccc41)[C@H]32 | 9.5 µM (active)
CN(C)c1ccc(Nc2nc(N)n(C(=O)c3c(F)cccc3F)n2)cc1 | 0.743 µM (active)
O=S(=O)(N=Cc1c(O)ccc2ccccc12)c1cccs1 | 20.9 µM (active)
COc1cccc2cc(-c3nc(C4CCC(C(=O)O)CC4)n4ncnc(N)c34)[nH]c12 (stereo not given) | 4.18 µM (active)
NC(=O)C1CCCc2c1[nH]c1ccc(Cl)cc21 (stereo not given) | 33.2 µM (active)
Cc1n[nH]c(C)c1Cc1sc2c(c1C(=O)N1C[C@H](O)CO1)c(=O)n(C)c(=O)n2CC(C)C | 0.0019 µM (active)

Structure (SMILES) | Potency
O=C(C=Cc1ccc(/C=C/C(=O)Nc2ccc(C3=NCCN3)cc2)cc1)Nc1ccc(C2=NCCN2)cc1 | 2.09 µM (active)
Clc1ccc(Nc2nnc(Cc3ccncc3)c3ccccc23)cc1 | 37.2 µM (active)
Cc1cccc(-c2nn(C(=S)Nc3ccccc3)cc2-c2ccnc3ccccc23)n1 | 2.35 µM (active)
CN([C@@H](Cc1ccc(OS(=O)(=O)c2cccc3cnccc23)cc1)C(=O)N1CCN(c2ccccc2)CC1)S(=O)(=O)c1cccc2cnccc12 | 6.62 µM (active)
CNCc1ccc(-c2[nH]c3cc(F)cc4c3c2CCNC4=O)cc1 | 20.9 µM (active)
CCCc1nn(C)c2c(=O)[nH]c(-c3cc(S(=O)(=O)N4CCN(C)CC4)ccc3OCC)nc12 | 37.2 µM (active)
CCOc1ccc(Cc2cc([C@@H]3O[C@H](CO)[C@@H](O)[C@H](O)[C@@H]3O)ccc2Cl)cc1 | 4.69 µM (active)
Cc1c(CN2CCN(C(=O)C(C)C)CC2)sc2c(N3CCOCC3)nc(-c3cnc(N)nc3)nc12 | 1.66 µM (active)
COc1ccc(-c2ccc3c(N4CCOCC4)nc(N4C[C@@H](C)O[C@@H](C)C4)nc3n2)cc1CO | 1.48 µM (active)
CC[C@@H](C)[C@H](NC(=O)[C@H](CC1CCCCC1)NC(=O)c1ccno1)C(=O)N1CCC2(CCc3ccccc32)CC1 | 2.64 µM (active)
O=C1[C@H](Cc2ccc(O)cc2)N2C(=O)CCN(C(=O)NCc3ccccc3)[C@H]2CN1Cc1cccc2ccccc12 | 8.33 µM (active)
COc1ccc(COc2cc3oc(=O)c4cc(C(C)O)ccc4c3cc2OC)cc1 (stereo not given) | 18.7 µM (active)
CCC(C)N(C)C(=O)c1cc2ccccc2c(-c2ccccc2Cl)n1 (stereo not given) | 11.8 µM (active)
Cn1cc(-c2ccc3nnc(C(F)(F)c4ccc5ncccc5c4)n3n2)cn1 | 7.43 µM (active)
COc1ccc(-c2ccc3c(N4CCOC[C@H]4C)nc(N4CCOC[C@H]4C)nc3n2)cc1CO | 0.0935 µM (active)
Nc1nc2[nH]cc(CCc3ccc(C(=O)N[C@@H](CCC(=O)O)C(=O)O)cc3)c2c(=O)[nH]1 | 0.0296 µM (active)
CCC(C)n1ncn(-c2ccc(N3CCN(c4ccc(OC[C@H]5CO[C@](Cn6cncn6)(c6ccc(Cl)cc6Cl)O5)cc4)CC3)cc2)c1=O (stereo not given in full) | 1.32 µM (active)
CCN(CC)CCCC(C)Nc1nc(C)cc(Nc2ccc3nc(C)cc(N)c3c2)n1 (stereo not given) | 18.7 µM (active)
Cc1ccc2c(c1)C(=O)[C@@]1(O)CCN(c3ccccc3)C1=N2 | 13.2 µM (active)
CCOc1cc(N2CCC(O)CC2)ccc1Nc1ncc2c(n1)N(C)c1ccccc1C(=O)N2C | 11.8 µM (active)
